For seven molecules, activation, Potency and outcome results are on record in PubChem BioAssay (NCATS).

Records with an inconclusive call do not appear. A number with no mark means an inactive call. Calls of active or inactive are those of the source. Unless noted, calls follow the shape of the dose curve; as a rule, active = well fitted curve in the direction sought with a large enough effect; inconclusive = small, poorly fitted or top-dose-only effect, or another doubt; inactive = no such curve, though single readings can be large; an effect the other way counts as inactive or inconclusive.

Assay [1] addresses Bile acid receptor (Homo sapiens) (UniProt Q96RI1). As to the kind of experiment: qHTS assay for small molecule agonists of farnesoid X receptor signaling (AID 588527; calls by dose curve;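 also: series mostly up to about 77 µM; 0% = vehicle basal and 100% = reference agonist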). Particulars: HEK293T FXR-UAS-bla, beta-lactamase ratio, 16 h; stronger effect = higher value. In a few lines:
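FXR-UAS-bla HEK293T, 10% dialyzed FBS; cpds up to 92 uM titration, 16 h 37 C; CCF4 dye 2 h RT; fluorescence. Normalized to chenodeoxycholic acid 100 uM (100%) and DMSO (0%); Hill fit gives EC50, efficacy.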
On the technique in general: Quantitative high-throughput screening tests each substance at several concentrations.

The nature of assay [2]: VSVG counterscreen qHTS to identify inhibitors of SARS-CoV-2 cell entry (AID 1645847; calls by dose curve; also: potency is read from the fitted curve at half-maximal effect; nearly all actives have a fitted effect of over 65% in size). In a few lines:
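Entry of VSV-G pseudotyped particles into human ACE2-expressing HEK293 cells was measured by luciferase luminescence 48 h after infection, with compound added 1 h beforehand.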

Assay [3] addresses N-terminal Xaa-Pro-Lys N-methyltransferase 1 (Homo sapiens) (UniProt Q9BV86). The experiment in a line: Confirmatory qHTS for Inhibitors of N-terminal methyltransferase 1 (NTMT1): MTaseGlo Assay (AID 1645874).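 Also: luminescence from SAH made as NTMT1 methylates SPKRIA peptide using SAM; series mostly up to about 100 µM; 0% = DMSO control and -100% = no-enzyme control; nearly all actives have a fitted effect of over 65% in size.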 In a few lines: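 SPKRIA peptide at 1 uM was methylated by 125 nM NTMT1 using 100 uM SAM over 30 min at room temperature, following a 15 min compound preincubation. Product SAH was detected luminescently.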

For assay [4], the target named is Rap guanine nucleotide exchange factor 3 (Homo sapiens) (UniProt O95398). The experiment in a line: Confirmatory qHTS for antagonist of cAMP-regulated guanine nucleotide exchange factor 3 (EPAC1) (AID 1645880).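 Also: plate controls were DMSO only for no effect and full effect of the ATA control for full effect; nearly all actives have a fitted effect of over 55% in size.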 In a few lines:
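Released BODIPY-GDP fluoresces less than Rap1-bound BODIPY-GDP; the signal is followed at 480/540 nm at 5-min intervals over 30 min, after 5 min at room temperature. Reactions contain 100 nM EPAC1, 250 nM RAP1B-BODIPY-GDP and 50 uM GDP; results are normalized to ATA and DMSO.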

For assay [5] the target is unchanged. As to the kind of experiment: Confirmatory qHTS for agonist of cAMP-regulated guanine nucleotide exchange factor 3 (EPAC1) (AID 1645881).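 Also: EPAC1 catalysed release of BODIPY-GDP from Rap1B seen as fluorescence loss; 100% = effect of cAMP agonist control; nearly all actives have a fitted effect of over 75% in size.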
In assay [6] the target is Nuclear receptor subfamily 1 group I member 3 (Homo sapiens) (UniProt Q14994). As to the kind of experiment: Primary qHTS for antagonist of constitutive androstane receptor (CAR) against the NCATS DSHEA and TCM libraries (AID 1794836).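 Also: HepG2 cells stably expressing hCAR with CYP2B6 luciferase reporter stimulated by CITCO; series mostly up to about 40 µM.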 In a few lines:
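HepG2-CYP2B6-hCAR cells, attached 5 h, given compounds plus CITCO agonist […], incubated 24 h at 37 C. Luciferase luminescence read, multiplexed with CellTiter-Fluor viability (Ex/Em 405/540 nm).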

The target in assay [7] is Glutathione peroxidase 1 (Homo sapiens) (UniProt P07203). As to the kind of experiment: Primary qHTS Assay for Inhibitors of Recombinant Selenoprotein Glutathione Peroxidase 1 (GPX1) (AID 1845191). Also: nearly all actives have a fitted effect of over 65% in size. In a few lines: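 GR-coupled readout: NADPH consumption tracked by fluorescence, ex 340/em 450 nm, at t=0 and after 15 min at RT. Final mix 10 nM GPX1, 1 mM GSH, 0.5 mM CHP, 0.5 mM NADPH, 100 nM GR, 0.01% BSA, following 30 min enzyme–compound preincubation.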
Glutathione peroxidase 1 (Homo sapiens), sequence (P07203 whole entry, looked up): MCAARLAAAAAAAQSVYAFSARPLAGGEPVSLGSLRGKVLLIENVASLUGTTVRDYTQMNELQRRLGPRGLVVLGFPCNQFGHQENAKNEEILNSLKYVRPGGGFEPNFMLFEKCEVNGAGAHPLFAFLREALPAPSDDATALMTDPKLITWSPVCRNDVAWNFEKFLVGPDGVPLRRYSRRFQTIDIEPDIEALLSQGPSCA

In assay [8] the target is Rap guanine nucleotide exchange factor 4 (Homo sapiens) (UniProt Q8WZA2). The experiment in a line: Confirmatory qHTS for agonist of cAMP-regulated guanine nucleotide exchange factor 4 (EPAC2) (AID 1645884).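 Also: nucleotide exchange releases bodipy-GDP from Rap1 and this lowers its fluorescence; % is scaled to controls: 0 for no effect and ±100 for the full control effect; nearly all actives have a fitted effect of over 65% in size.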
Rap guanine nucleotide exchange factor 4 (Homo sapiens), sequence (Q8WZA2 whole entry, looked up): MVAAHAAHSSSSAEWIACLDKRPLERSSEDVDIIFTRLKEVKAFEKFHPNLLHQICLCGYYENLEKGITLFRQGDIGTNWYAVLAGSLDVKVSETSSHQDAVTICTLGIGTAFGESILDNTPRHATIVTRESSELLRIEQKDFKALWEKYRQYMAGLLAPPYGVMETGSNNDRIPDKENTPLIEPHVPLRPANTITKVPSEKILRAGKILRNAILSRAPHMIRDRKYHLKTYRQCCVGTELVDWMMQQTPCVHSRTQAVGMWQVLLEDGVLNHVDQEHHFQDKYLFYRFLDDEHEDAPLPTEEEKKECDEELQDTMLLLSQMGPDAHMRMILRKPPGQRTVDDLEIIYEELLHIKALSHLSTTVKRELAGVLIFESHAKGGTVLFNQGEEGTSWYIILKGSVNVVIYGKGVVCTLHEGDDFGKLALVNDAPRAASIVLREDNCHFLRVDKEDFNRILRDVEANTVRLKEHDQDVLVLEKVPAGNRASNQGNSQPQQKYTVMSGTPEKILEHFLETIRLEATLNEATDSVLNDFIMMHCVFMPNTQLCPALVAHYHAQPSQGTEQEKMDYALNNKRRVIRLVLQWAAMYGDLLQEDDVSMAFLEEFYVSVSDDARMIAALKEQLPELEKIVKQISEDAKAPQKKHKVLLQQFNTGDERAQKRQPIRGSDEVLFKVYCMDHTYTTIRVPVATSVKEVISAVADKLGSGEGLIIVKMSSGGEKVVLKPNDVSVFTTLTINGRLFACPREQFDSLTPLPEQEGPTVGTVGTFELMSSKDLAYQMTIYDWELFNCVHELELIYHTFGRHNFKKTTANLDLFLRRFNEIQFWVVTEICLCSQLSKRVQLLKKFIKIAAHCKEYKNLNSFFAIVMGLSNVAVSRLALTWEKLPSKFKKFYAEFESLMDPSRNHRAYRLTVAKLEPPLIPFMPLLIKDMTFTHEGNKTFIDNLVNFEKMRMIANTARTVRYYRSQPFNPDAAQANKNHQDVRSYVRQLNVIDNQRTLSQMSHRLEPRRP
Assay [9] shares this target. The experiment in a line: Confirmatory qHTS for antagonist of cAMP-regulated guanine nucleotide exchange factor 4 (EPAC2) (AID 1645885). Also: % is scaled to controls: 0 for no effect and ±100 for the full control effect; nearly all actives have a fitted effect of over 25% in size.
Assay [10] has as its target Rap guanine nucleotide exchange factor 3 (Homo sapiens) (UniProt O95398). The experiment in a line: Counterscreen qHTS for antagonist of cAMP-regulated guanine nucleotide exchange factor 3 (EPAC1) (AID 1645888). Also: % of control where 0% means no effect. In a few lines:
(§1)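 Rap1B–BODIPY-GDP (250 nM) with 50 uM GDP; compounds pin-transferred to 9.74 nM–152 uM final (activator) or from 7.32 nM upwards (inhibitor). Fluorescence Ex/Em 480/540 nm read at 5 and 30 min, then after adding cAMP or buffer, at room temperature.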
(In general: The purpose of a counterscreen is to sort out artefacts and off-target activity.)

The target is the same in assay [11]. The experiment in a line: Counterscreen qHTS for agonist of cAMP-regulated guanine nucleotide exchange factor 3 (EPAC1) (AID 1645889). Also: % of control where 0% means no effect; nearly all actives have a fitted effect of over 40% in size. In a few lines: as §1

Rap guanine nucleotide exchange factor 3 (Homo sapiens), sequence (O95398 whole entry, looked up): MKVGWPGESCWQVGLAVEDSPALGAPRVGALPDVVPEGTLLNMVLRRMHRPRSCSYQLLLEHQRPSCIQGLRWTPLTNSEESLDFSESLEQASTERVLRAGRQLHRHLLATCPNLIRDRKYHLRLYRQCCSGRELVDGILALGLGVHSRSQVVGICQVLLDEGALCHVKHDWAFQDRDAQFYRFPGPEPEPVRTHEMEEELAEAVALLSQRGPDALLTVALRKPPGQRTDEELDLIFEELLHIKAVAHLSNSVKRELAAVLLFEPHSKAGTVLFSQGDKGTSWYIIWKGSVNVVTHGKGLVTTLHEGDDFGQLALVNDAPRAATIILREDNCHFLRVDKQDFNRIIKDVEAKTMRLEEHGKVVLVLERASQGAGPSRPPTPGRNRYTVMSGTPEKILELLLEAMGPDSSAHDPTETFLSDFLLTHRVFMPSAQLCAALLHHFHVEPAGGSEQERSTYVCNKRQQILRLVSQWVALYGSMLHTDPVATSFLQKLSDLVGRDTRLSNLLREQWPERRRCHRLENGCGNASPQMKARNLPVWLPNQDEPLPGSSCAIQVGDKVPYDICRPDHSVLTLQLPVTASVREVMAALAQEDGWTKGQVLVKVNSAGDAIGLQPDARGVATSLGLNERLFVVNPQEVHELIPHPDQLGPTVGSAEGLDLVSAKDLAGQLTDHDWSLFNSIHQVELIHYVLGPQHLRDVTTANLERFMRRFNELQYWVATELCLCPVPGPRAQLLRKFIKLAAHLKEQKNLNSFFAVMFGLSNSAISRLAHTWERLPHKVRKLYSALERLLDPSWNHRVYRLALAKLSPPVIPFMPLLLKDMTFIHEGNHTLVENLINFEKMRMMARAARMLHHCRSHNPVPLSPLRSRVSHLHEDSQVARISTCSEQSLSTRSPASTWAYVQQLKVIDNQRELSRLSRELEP
Nuclear receptor subfamily 1 group I member 3 (Homo sapiens), sequence (Q14994 whole entry, looked up): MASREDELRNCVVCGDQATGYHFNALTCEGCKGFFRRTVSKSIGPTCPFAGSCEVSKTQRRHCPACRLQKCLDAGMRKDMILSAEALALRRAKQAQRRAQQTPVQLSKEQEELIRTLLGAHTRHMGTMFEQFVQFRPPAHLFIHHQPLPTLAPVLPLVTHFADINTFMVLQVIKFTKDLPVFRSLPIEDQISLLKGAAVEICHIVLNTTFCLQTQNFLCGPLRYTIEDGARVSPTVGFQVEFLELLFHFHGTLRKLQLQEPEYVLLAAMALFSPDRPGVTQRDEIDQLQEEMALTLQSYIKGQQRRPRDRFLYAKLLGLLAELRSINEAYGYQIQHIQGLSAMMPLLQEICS
N-terminal Xaa-Pro-Lys N-methyltransferase 1 (Homo sapiens), sequence (Q9BV86 whole entry, looked up): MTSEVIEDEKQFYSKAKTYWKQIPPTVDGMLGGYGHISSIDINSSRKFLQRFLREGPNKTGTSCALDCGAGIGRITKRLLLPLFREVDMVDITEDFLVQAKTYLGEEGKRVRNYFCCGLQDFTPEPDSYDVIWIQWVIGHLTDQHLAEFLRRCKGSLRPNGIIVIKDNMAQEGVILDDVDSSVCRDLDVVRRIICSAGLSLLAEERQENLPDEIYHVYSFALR
Bile acid receptor (Homo sapiens), sequence (Q96RI1 whole entry, looked up): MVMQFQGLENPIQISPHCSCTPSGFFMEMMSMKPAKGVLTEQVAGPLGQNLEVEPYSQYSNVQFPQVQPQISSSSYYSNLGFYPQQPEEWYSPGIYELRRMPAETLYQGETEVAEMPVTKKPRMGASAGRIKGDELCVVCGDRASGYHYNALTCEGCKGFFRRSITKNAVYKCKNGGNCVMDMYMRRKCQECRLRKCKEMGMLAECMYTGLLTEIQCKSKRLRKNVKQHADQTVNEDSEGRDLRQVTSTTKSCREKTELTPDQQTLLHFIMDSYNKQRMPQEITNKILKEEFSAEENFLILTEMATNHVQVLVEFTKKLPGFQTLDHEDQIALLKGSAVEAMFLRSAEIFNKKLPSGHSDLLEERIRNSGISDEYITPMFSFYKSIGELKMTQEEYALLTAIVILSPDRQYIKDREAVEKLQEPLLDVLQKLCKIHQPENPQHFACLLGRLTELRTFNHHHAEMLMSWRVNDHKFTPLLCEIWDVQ

Turning to `Clc1ccc(-c2nc3sccn3c2/C=N/OCc2ccc(Cl)c(Cl)c2)cc1`, the activation in assay [1] was 14.7%.

On to `Nc1nc2c(c(=O)[nH]1)N1CN(c3ccc(C(=O)N[C@@H](CCC(=O)O)C(=O)O)cc3)CC1CN2` (stereo partly drawn), for which the Potency in assay [2] was 3.41 µM (active).

With `CCOc1ccc(CN(CCc2ccc3c(c2)OCO3)Cc2cccc(Br)c2)cc1`, in assay [3], the result was inactive.

In the case of `CCOC(=O)[C@]12Cc3cc(N(C)C)ccc3[C@H]1N(Cc1ccccc1)C(=O)c1ccccc12`, the Potency entry in assay [4] and in [5] was “inactive” throughout.

`C[C@H]1[C@H](C)CC[C@]2(C(=O)O)CC[C@]3(C)C(=CC[C@@H]4[C@@]5(C)CC[C@H](O)C(C)(C)[C@@H]5CC[C@]43C)[C@H]12`: the Potency result in assay [6] was “inactive”.

Regarding `c1cc2c(cc1C1OC[C@@H]3C(c4ccc5c(c4)OCO5)OC[C@H]13)OCO2` (stereo partly drawn), the Potency result in assay [7] was “inactive”.

Take `OC1/C(=C/c2ccc(C(F)(F)F)cc2)N2CCC1CC2` (stereo not drawn): the Potency result in assay [4], in assay [5], in [8], in assay [9] and in assay [11] was “inactive” in each case. In addition, the molecule was classed as inactive in [10].
